# Screens deposited in PubChem by National Center for Advancing Translational Sciences (NCATS).
# In the library only some 0.4% were active in any assay of this set; here they are far more common.
# FMDV antiviral: antivirals against foot and mouth disease virus; Potency, µM (highest dose often 57.5 µM), usual class: inhibitors; FMDV antiviral cell assay, firefly luciferase signal; actives 0.23% (n = 120,000); further: nearly all actives have a fitted effect of over 60% in size
# FMDV RLuc: antivirals against foot and mouth disease virus replicon. actives 0.32% (n = 120,000). FMDV replicon cells, Renilla luciferase signal. Potency, µM (doses to about 57.5 µM), most hits filed as inhibitors. AID 1745857; further: nearly all actives have a fitted effect of over 55% in size
# Numbers stand for hits; n = inactive; u = inconclusive; [ ] = remark or other dose. The call rests on the fitted dose curve.
SMILES,FMDV antiviral,FMDV RLuc
CC(=O)c1ccc(S(=O)(=O)N2CCn3cccc3C2c2ccccc2F)cc1 (stereo not drawn),n,31.6µM
Cc1ccc(NC(=O)C2CCCCC2)cc1,n,n
COc1ccc(C)cc1NC(=O)Cn1c(=O)oc2cc(S(=O)(=O)N3CCCCC3)ccc21,n,n
Cc1c(Cc2ccccc2)c(=O)oc2cc(OCCC(C)C)ccc12,u,n[1.06 µM]
CN(C(=O)CSc1nc2ccc(NC(=O)COc3ccc(Cl)cc3)cc2s1)c1ccccc1,n,n
COc1ccc(C2CC(=O)Nc3cc4c(cc32)OCO4)c(OC)c1 (stereo not drawn),n,n
CC(C)COc1ccccc1C1CC(=O)Nc2cc3c(cc21)OCO3 (stereo not drawn),u,13µM
CCOC(=O)Cn1nc(C)c(NC(=O)COc2ccc(Cl)cc2C)c1C,u,10µM
CCc1nn2c(=O)cc(CNc3ccccc3NC(=O)c3ccccc3)nc2s1,n,n
CCOCCCNC(=O)CSCc1nc(-c2ccc(C)cc2)oc1C,n,n
CCc1nc(NCc2ccncc2)c(C#N)c2c1CCCC2,7.08µM,u
COc1ccc(CNC(=O)CC2CCN(C(=O)c3ccc4nc(-c5ccccc5)oc4c3)CC2)cc1,n,n
Cc1c(O)ccc2c(CN3CCN(Cc4cccc(C(F)(F)F)c4)CC3)cc(=O)oc12,n,n
CCS(=O)(=O)c1ccccc1C(=O)N1CCN(c2nc3ccccc3s2)CC1,11µM,n
CCC1CN(C(=O)N2CCC(C(=O)Nc3cc(C)ccc3C)CC2)c2ccccc2O1 (stereo not drawn),n,n
O=C(COC(=O)c1ccccc1-c1ccc(C(F)(F)F)cc1)c1cccc([N+](=O)[O-])c1,10µM,8.9µM
CCn1c(COc2ccccc2Cl)nnc1SCc1cc(=O)c2cc(C(N)=O)ccc2[nH]1,n,n
Cn1ccnc1C(NC(=O)Cc1n[nH]c(=O)c2ccccc12)c1ccc(F)cc1 (stereo not drawn),n,n
CC(=O)Nc1ccc2nc(SCc3ccc(Cl)cc3)sc2c1,n,n
Cc1cccc(NC(=O)c2sc3nc4c(cc3c2N)CN(Cc2ccccc2)CC4)c1,n,n
CCc1ccc(-c2nc(CSCC(=O)NCCCOC)c(C)o2)cc1,25.1µM,n
Nc1nc(F)nc2c1ncn2[C@@H]1O[C@H](CO)[C@@H](O)[C@@H]1O,u,14µM
Cn1nc(CC(=O)Nc2ccc(Cl)cc2)c2ccccc2c1=O,u,2.82µM
N#C/C(=C\c1ccc(OCc2ccc(C#N)cc2)cc1)c1nc2ccccc2[nH]1,n,3.98µM
Cc1cccc(NC(=O)CN(C)Cc2coc(-c3ccccc3)n2)c1C,n,n
SMILES,FMDV antiviral,FMDV RLuc
COc1ccc(C2CC(=O)Nc3sc(C(=O)Nc4cccc(C(F)(F)F)c4)c(C)c32)cc1O (stereo not drawn),n,n
O=C(OCc1ccc([N+](=O)[O-])cc1)C1(c2ccccc2)CC1,n,n
Nc1nccnc1C(=O)NCc1cccnc1Oc1cccc(F)c1,n,n
O=C(Nc1nc(-c2ccncc2)cs1)c1ccc(S(=O)(=O)N2CCCCC2)cc1,n,n
Clc1ccc(-c2csc3ncnc(Sc4nnc(C5CC5)o4)c23)cc1,25.1µM,20µM
CCC1CN(C(=O)N2CCC(C(=O)NCc3ccccc3C)CC2)c2ccccc2O1 (stereo not drawn),n,n
CC(C)NC(=O)CSc1nc(NC2CC2)c2ccccc2n1,n,n
COc1ccc(Oc2c(C)oc3cc(OS(C)(=O)=O)ccc3c2=O)cc1,13µM,u
COc1ccc2c(C)c(CC(=O)NCCc3ccccc3F)c(=O)oc2c1C,n,n
CCOc1ccc2nc(SCC(=O)N(Cc3ccccc3)C3CCS(=O)(=O)C3)[nH]c2c1 (stereo not drawn),n,n
CSc1ccc(/C=C/C(=O)c2ccc3c(c2)NC(=O)CO3)cc1,n,n
CCC1CN(C(=O)N2CCC(C(=O)N3CCN(c4cc(C)ccc4C)CC3)CC2)c2ccccc2O1 (stereo not drawn),20µM,u
Cn1c(=O)c2c(nc(NCCCCO)n2Cc2ccccc2Cl)n(C)c1=O,n,n
CC(C)CCn1c(SCC(=O)Nc2ccccc2)nc2c1c(=O)[nH]c(=O)n2C,n,n
Cc1nc(N2CCC(C(=O)Nc3cccc(Br)c3)CC2)c2c(C)c(C)oc2n1,17.8µM,u
CCCCNC(=O)CCc1c(C)nc2cc(-c3ccccc3)nn2c1C,1.78µM,n
Cc1cccc(C)c1-n1nnnc1SCn1nnc2ccccc2c1=O,20µM,17.8µM
CN(C)C(=O)c1ccc(NC(=O)CN2CCCC2c2ccc(Cl)cc2)cc1 (stereo not drawn),n,n
O=c1c(N2CCN(Cc3ccccc3)CC2)csc2ccc(Br)cc12,n,n
CN(C)CCNc1oc(-c2ccccc2F)nc1S(=O)(=O)c1ccc2c(c1)OCCO2,n,n
CCCCOCCCNC(=O)c1cc(-c2ccncc2)nc2ccccc12,n,n
COc1cccc(NC(=O)Cn2cc(C#N)c3cc(Br)ccc32)c1,n,n
CCN(CC)CCCNc1oc(-c2ccccc2)nc1C#N,n,n
COc1ccc(-c2nc(C)c(-c3ccccc3)s2)cc1,n,n
Cn1c(=O)c2c(nc(NCc3ccco3)n2Cc2ccccc2)n(C)c1=O,16µM,u
SMILES,FMDV antiviral,FMDV RLuc
N#Cc1ccc(CN2CCN(C(=O)c3ccc(Cn4nnc5ccccc54)cc3)CC2)cc1,6.3µM,5µM
CCc1ccc(-c2cc(C(=O)NCc3cccnc3)c3ccccc3n2)cc1,n,n
O=C(Nc1cccc(S(=O)(=O)N2CCOCC2)c1)c1ccc(OCc2cn3ccccc3n2)cc1,31.6µM,u
COc1cc(CNCc2ccco2)ccc1OCc1ccccc1C,n,n
Cc1nc(CN2CCN(S(=O)(=O)c3ccccc3Cl)CC2)cs1,n,n
Cc1cc(N2CCCCC2)nc(Nc2ccc(NC(=O)Cc3ccccc3)cc2)n1,14.1µM,12.6µM
O=C(C1CCC(CNS(=O)(=O)c2ccc(Br)s2)CC1)N1CCN(c2ccccc2Cl)CC1 (stereo not drawn),n,n
Cc1oc2cc(OCC(=O)Nc3ccc(N4CCOCC4)cc3)ccc2c(=O)c1-c1ccccc1,n,n
Cc1cccc(NC(=O)Nc2c[nH]c(=O)[nH]c2=O)c1C,n,n
Cc1c(O)ccc2c(CN(C)CC(=O)Nc3cccc4ccccc34)cc(=O)oc12,n,n
CCc1nc2ccccc2n1CCCCOc1ccccc1C,11.2µM,u
C=CCOc1cccc(NC(=O)c2ccncc2)c1,n,n
COc1cc(Cl)c(C)cc1NC(=O)c1ccc(-n2cccn2)cc1,n,n
Cn1nc(CC(=O)Nc2cccc(OC(=O)c3ccc(Cl)cc3)c2)c2ccccc2c1=O,n,n
CCN1CCN(S(=O)(=O)c2ccc(NC(=O)CCc3ncc(-c4ccc(F)cc4)o3)cc2)CC1,n,n
Cc1ccc(Nc2nc3nonc3nc2Nc2cccc(C(F)(F)F)c2)cc1Cl,u,2.24µM
CCC(C(=O)Nc1sc2c(c1C#N)CCCC2)n1cnc2c1c(=O)n(C)c(=O)n2C (stereo not drawn),n,n
COc1ccc(C(=O)Oc2c(C)cc(C(O)(C(F)(F)F)C(F)(F)F)cc2C)cc1,10µM,8.91µM
COCCOc1ccc(/C=C/C(=O)c2ccc(C#N)cc2)cc1OC,n,n
COc1ccc(N2CCN(C(=O)CCc3c(C)nc4cc(-c5ccc(Cl)cc5)nn4c3C)CC2)cc1,31.6µM,n
O=C(Nc1cccc(S(=O)(=O)N2CCCCC2)c1)c1ccc(OCc2cn3ccccc3n2)cc1,n,n
O=C(Nc1ccccn1)c1ccc(C2SCCCS2)cc1,12.6µM,n
